Results as given in PubChem BioAssay (Tox21).
Records with an inconclusive call do not appear. Activity calls are given as the source filed them. Unless noted, calls follow the shape of the dose curve; as a rule, active = well fitted curve in the direction sought with a large enough effect in the repeat runs; inconclusive = weak or mixed curves; inactive = no such curve, though single readings can be large; an effect the other way counts as inactive or inconclusive.

How the values were obtained:
[1] = qHTS assay to identify small molecule agonists of the RXR signaling pathway - cell viability counter screen (AID 1159529); also: nearly all actives have a fitted effect of over 50% in size; also: potency is read from the fitted curve at half-maximal effect
Outline: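 RXR-alpha-UAS-bla HEK 293T cells in medium with 2% charcoal-stripped FBS were preincubated 5 hr, then exposed to compounds for 16 hr at 37 C. Viability was read as CellTiter-Glo luminescence after 30 min at room temperature.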

[2] = qHTS assay to identify small molecule antagonists of the retinoid acid receptor (RAR) signaling pathway - cell viability counter screen (AID 1159551); also: nearly all actives have a fitted effect of over 35% in size; also: potency is read from the fitted curve at half-maximal effect
Outline: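 C3RL4 cells were seeded overnight at 37 C, then treated with compounds plus 1 uM (final) retinol for 6 h at 37 C. Viability was read as ATP by CellTiter-Glo luminescence after 30 min at room temperature.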

[3] = qHTS assay to identify small molecule antagonists of the retinoic acid receptor (RAR) signaling pathway (AID 1159552; also: nearly all actives have a fitted effect of over 50% in size; also: potency is read from the fitted curve at half-maximal effect)
Outline: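 RARE-luc C3RL4 cells; cpds + 1 uM (final) retinol, 6 hr, 37 C/5% CO2; luciferase reagent, 30 min RT, luminescence readout. Inhibitors of retinol-driven signal scored.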

[4] = qHTS assay to identify small molecule agonists of the retinoic acid receptor (RAR) signaling pathway (AID 1159553)
Outline: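 C3RL4 cells carrying a RARE luciferase reporter were plated overnight at 37 C, then exposed to compounds in DMSO for 6 hr at 37 C and 5% CO2. Luminescence was read 30 min after luciferase reagent addition at room temperature.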

[5] = qHTS assay to identify small molecule antagonists of the estrogen related receptor (ERR) signaling pathway from Tox21 library - cell viability counter screen (AID 1224834); also: nearly all actives have a fitted effect of over 30% in size; also: potency is read from the fitted curve at half-maximal effect
Outline: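 ERR reporter cells were plated 6 h before compound addition, then exposed to test compounds in DMSO for 17.5 h at 37 C. Viability was read as CellTiter-Fluor fluorescence after a 30-minute incubation at 37 C.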

[6] = molecular target: Luciferin 4-monooxygenase (Photinus pyralis) (UniProt P08659); experiment: qHTS assay to identify small molecule inhibitors of firefly luciferase (AID 1224835); also: nearly all actives have a fitted effect of over 25% in size; also: potency is read from the fitted curve at half-maximal effect
Outline: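 Biochemical qHTS: compounds run as interplate titrations against purified firefly enzyme, with D-luciferin and ATP each at its KM concentration. Light output recorded by CCD imaging.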

[7] = qHTS assay to identify small molecule agonists of the constitutive androstane receptor (CAR) signaling pathway - cell viability counter screen (AID 1224836); also: nearly all actives have a fitted effect of over 45% in size; also: potency is read from the fitted curve at half-maximal effect
Outline: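 HepG2 cells stably carrying hCAR and a CYP2B6-2.2kb reporter were plated 4 h, then given compounds at 15 concentrations plus PK11195 (final 0.75 uM). After 23 h at 37 C, viability was read by CellTiter-Fluor fluorescence.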

[8] = qHTS assay to identify small molecule antagonists of the constitutive androstane receptor (CAR) signaling pathway - cell viability counter screen (AID 1224837); also: nearly all actives have a fitted effect of over 45% in size; also: potency is read from the fitted curve at half-maximal effect
Outline: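 HepG2 cells stably expressing hCAR and a CYP2B6-2.2kb reporter were plated and pre-incubated 4 hr at 37 C/5% CO2, then given compounds at 15 concentrations plus 50 nM CITCO (final). After 23 hr, viability was read by CellTiter-Fluor fluorescence.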

[9] = qHTS assay to identify small molecule antagonists of the estrogen related receptor signaling pathway with the pleiotropic PPARgamma coactivator (PGC) from Tox21 10K library - cell viability counter screen (AID 1224840; active = well fitted cell-killing curve with a large enough effect in the repeat runs, not every such curve was filed as active; also: nearly all actives have a fitted effect of over 40% in size; also: potency is read from the fitted curve at half-maximal effect)
Outline: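 PGC/ERR cells were seeded at 2,000 cells/well and left 6 hours at 37 C/5% CO2 before pin-tool addition of compounds in DMSO. After 17.5 hours at 37 C, CellTiter-Fluor was added and fluorescence read 30 minutes later.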

[10] = molecular target: Nuclear receptor subfamily 1 group I member 3 (Homo sapiens) (UniProt Q14994); experiment: qHTS assay to identify small molecule antagonists of the constitutive androstane receptor (CAR) signaling pathway (AID 1224838); also: nearly all actives have a fitted effect of over 40% in size; also: potency is read from the fitted curve at half-maximal effect
Outline: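 HepG2 cells stably co-transfected with hCAR and a CYP2B6-2.2kb luciferase reporter were seeded 4 h before compound addition at 15 concentrations. Cells were stimulated with 50 nM CITCO (final) for 24 h at 37 C; luciferase luminescence was then read.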

[11] = molecular target: Nuclear receptor subfamily 1 group I member 3 (Homo sapiens) (UniProt Q14994); experiment: qHTS assay to identify small molecule agonists of the constitutive androstane receptor (CAR) signaling pathway (AID 1224839); also: nearly all actives have a fitted effect of over 15% in size; also: potency is read from the fitted curve at half-maximal effect;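 as to activation: HepG2 cells stably carrying human CAR and a CYP2B6 luciferase reporter; series mostly up to about 92 µM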
Outline: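 HepG2 cells stably expressing hCAR and a CYP2B6-2.2kb luciferase reporter were treated with compounds at 15 concentrations plus 0.75 uM PK11195 (final) for 24 h at 37 C; luminescence was read after ONE-Glo addition.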

[12] = molecular target: Thyrotropin receptor (Homo sapiens) (UniProt P16473); experiment: qHTS assay to identify small molecule agonists of the thyroid stimulating hormone receptor (TSHR) signaling pathway (AID 1224843; calls by dose curve; also: nearly all actives have a fitted effect of over 45% in size)
Outline: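 TSHR-HEK293 cells in agonist mode, 30 min room-temperature step, then cAMP measured by competitive HTRF (cAMP-d2 with anti-cAMP cryptate) after 1 h at room temperature. Tested at 15 concentrations in triplicate.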

[13] = qHTS assay to identify small molecule antagonists of the estrogen related receptor (ERR) signaling pathway - cell viability counter screen (AID 1224818); also: potency is read from the fitted curve at half-maximal effect;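 also: viability measured after 17.5 h of compound exposure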
Outline: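 ERR reporter cells plated 6 h at 37 C/5% CO2, then compounds in DMSO pin-transferred and incubated 17.5 h at 37 C. Viability read as CellTiter-Fluor fluorescence after 30 min at 37 C.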

[14] = qHTS assay to identify small molecule antagonists of the estrogen related receptor (ERR) signaling pathway (AID 1224819; also: nearly all actives have a fitted effect of over 50% in size; also: potency is read from the fitted curve at half-maximal effect)
Outline: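 ERR reporter cells were plated at 2,000 cells/well and left 6 h at 37 C/5% CO2 before pin-tool transfer of compounds in DMSO. After 18 h at 37 C, One-Glo was added and luminescence was read 30 min later at room temperature.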

[15] = qHTS assay to identify small molecule antagonists of the estrogen related receptor signaling pathway with the pleiotropic PPARgamma coactivator (PGC) cell viability counter screen (AID 1224822; also: potency is read from the fitted curve at half-maximal effect)
Outline: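 PGC/ERR cells were seeded at 2,000 cells/well, rested 6 h at 37 C/5% CO2, then given compounds in DMSO by pin tool and incubated 17.5 h at 37 C. Viability came from CellTiter-Fluor fluorescence after 30 min.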

[16] = qHTS assay to identify small molecule agonists of the estrogen related receptor (ERR) signaling pathway (AID 1224820)
Outline: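 ERR reporter cell line (from NTP), 2,000 cells/well, incubated 6 h before compound addition, then 18 h at 37 C. Luminescence measured 30 min after One-Glo reagent at room temperature.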

[17] = test system: estrogen-related receptor alpha (ERRalpha) with PGC-1alpha coactivator, human; experiment: qHTS assay to identify small molecule antagonists of the estrogen related receptor signaling pathway with the pleiotropic PPARgamma coactivator (PGC) (AID 1224821; calls by dose curve; also: nearly all actives have a fitted effect of over 50% in size; also: potency is read from the fitted curve at half-maximal effect)
Outline: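 PGC/ERR reporter cell line, plated 6 h before compound addition, then exposed 18 h at 37 °C. Luciferase activity read by luminescence 30 min after One-Glo addition; decrease indicates antagonism.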

[18] = qHTS assay to identify small molecule agonists of the estrogen related receptor signaling pathway with the pleiotropic PPARgamma coactivator (PGC) (AID 1224823)
Outline: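 PGC/ERR reporter cells seeded 6 h, then exposed to compounds (23 nL in DMSO) for 18 h at 37 C. One-Glo luciferase luminescence read after 30 min at room temperature.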

[19] = qHTS assay to identify small molecule agonists of the estrogen related receptor signaling pathway with the pleiotropic PPARgamma coactivator (PGC) from Tox21 10K library (AID 1224842); also: nearly all actives have a fitted effect of over 15% in size
Outline: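 PGC/ERR reporter cell line, 2,000 cells per well, incubated 6 h at 37 C before 23 nL compound in DMSO was added. After 18 h at 37 C, One-Glo luminescence read following 30 min at room temperature.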

[20] = qHTS assay to identify small molecule antagonists of the estrogen related receptor signaling pathway with the pleiotropic PPARgamma coactivator (PGC) from Tox21 10K library (AID 1224841; call rule not given here; also: potency is read from the fitted curve at half-maximal effect)
Outline: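 PGC/ERR reporter cells were seeded at 2,000 cells/well and held 6 hours at 37 C/5% CO2 before pin-tool addition of compounds in DMSO. After 18 hours at 37 C, One-Glo was added and luminescence read after 30 minutes at room temperature.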
% is scaled to controls: 0 for no effect and ±100 for the full control effect.

Chain of Thyrotropin receptor (Homo sapiens) (P16473 whole entry, looked up): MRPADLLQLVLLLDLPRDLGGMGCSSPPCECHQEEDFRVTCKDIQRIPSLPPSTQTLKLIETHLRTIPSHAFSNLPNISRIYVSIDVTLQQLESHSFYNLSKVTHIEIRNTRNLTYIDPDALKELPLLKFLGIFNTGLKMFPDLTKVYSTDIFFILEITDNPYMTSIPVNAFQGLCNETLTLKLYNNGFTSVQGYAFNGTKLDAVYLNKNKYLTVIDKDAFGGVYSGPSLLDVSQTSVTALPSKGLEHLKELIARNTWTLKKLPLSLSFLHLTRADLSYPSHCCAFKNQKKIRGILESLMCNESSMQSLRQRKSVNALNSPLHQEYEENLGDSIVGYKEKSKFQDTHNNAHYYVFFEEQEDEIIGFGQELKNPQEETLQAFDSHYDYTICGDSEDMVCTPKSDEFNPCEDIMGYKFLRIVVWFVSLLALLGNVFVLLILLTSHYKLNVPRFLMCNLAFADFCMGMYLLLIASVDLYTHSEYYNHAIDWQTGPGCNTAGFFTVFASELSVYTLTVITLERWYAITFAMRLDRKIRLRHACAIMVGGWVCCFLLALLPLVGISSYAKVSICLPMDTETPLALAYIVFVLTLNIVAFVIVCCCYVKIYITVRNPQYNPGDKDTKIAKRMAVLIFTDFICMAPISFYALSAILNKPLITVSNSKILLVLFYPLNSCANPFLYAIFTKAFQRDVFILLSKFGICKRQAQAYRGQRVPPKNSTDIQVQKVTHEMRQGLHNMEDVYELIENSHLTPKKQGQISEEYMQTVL
Chain of Nuclear receptor subfamily 1 group I member 3 (Homo sapiens) (Q14994 whole entry, looked up): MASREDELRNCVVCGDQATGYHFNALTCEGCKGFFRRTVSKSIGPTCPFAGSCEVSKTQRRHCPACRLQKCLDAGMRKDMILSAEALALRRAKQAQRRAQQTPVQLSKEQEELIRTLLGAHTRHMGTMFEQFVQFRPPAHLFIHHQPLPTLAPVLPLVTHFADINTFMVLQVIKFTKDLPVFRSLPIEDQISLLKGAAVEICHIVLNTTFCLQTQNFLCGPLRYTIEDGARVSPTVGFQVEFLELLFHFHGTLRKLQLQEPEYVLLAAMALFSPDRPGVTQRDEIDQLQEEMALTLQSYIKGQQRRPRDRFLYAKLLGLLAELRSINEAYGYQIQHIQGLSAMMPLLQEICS
Chain of Luciferin 4-monooxygenase (Photinus pyralis) (P08659 whole entry, looked up): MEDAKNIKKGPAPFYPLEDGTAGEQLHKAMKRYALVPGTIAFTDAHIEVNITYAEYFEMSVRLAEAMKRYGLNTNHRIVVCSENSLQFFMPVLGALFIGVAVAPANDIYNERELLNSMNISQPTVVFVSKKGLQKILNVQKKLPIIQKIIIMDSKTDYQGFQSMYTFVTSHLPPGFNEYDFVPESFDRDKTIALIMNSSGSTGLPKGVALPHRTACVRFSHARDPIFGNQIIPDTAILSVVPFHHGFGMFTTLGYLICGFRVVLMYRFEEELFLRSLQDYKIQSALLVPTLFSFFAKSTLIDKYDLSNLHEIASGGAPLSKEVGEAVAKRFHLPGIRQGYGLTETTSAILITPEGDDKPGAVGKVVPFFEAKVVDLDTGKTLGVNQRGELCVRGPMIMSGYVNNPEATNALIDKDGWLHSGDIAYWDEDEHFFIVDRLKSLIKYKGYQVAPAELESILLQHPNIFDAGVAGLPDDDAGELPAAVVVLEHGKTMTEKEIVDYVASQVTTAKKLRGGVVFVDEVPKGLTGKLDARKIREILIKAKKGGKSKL

CC(C)OC(=O)c1cc2c(OCC(O)CNC(C)(C)C)cccc2[nH]1 (stereo not drawn)
inactive: Potency [1] | Potency [2] | Potency [3] | Potency [4] | Potency [5] | Potency [6] | Potency [7] | Potency [8] | Potency [9]

Cc1cc(=O)oc2cc(N(C)C)ccc12
inactive: Potency [1] | Potency [2] | Potency [3] | Potency [4] | Potency [10] | Potency [12]
active: Potency [11] 61.1 µM

CSc1ccc(C(=O)c2[nH]c(=O)[nH]c2C)cc1
inactive: Potency [1] | Potency [2] | Potency [3] | Potency [4] | Potency [13] | Potency [14] | Potency [15] | Potency [5] | Potency [6] | Potency [7] | Potency [8] | Potency [11] | Potency [9]

Clc1ccc2nsnc2c1NC1=NCCN1
inactive: Potency [1] | Potency [2] | Potency [3] | Potency [4] | Potency [13] | Potency [14] | outcome [16] | Potency [17] | Potency [15] | outcome [18] | Potency [5] | Potency [6] | Potency [7] | Potency [8] | Potency [10] | Potency [11] | Potency [9] | Potency [19] | Potency [12]

Cc1onc(-c2ccccc2Cl)c1C(=O)N[C@@H]1C(=O)N2[C@@H]1SC(C)(C)[C@@H]2C(=O)O
inactive: Potency [1] | Potency [2] | Potency [3] | Potency [4] | Potency [5] | Potency [6] | Potency [9] | Potency [12]

Cc1cc(N)c(S(=O)(=O)O)cc1Cl
inactive: Potency [1] | Potency [2] | Potency [3] | Potency [4] | Potency [5] | Potency [6] | Potency [7] | Potency [8] | Potency [9] | Potency [19] | Potency [12]

C[C@H]1[C@H]2CC[C@H]3[C@@H]4CC=C5C[C@@H](N(C)C)CC[C@]5(C)[C@H]4CC[C@]23CN1C
inactive: Potency [1] | Potency [2] | Potency [3] | Potency [4] | Potency [6] | Potency [8] | Potency [10] | Potency [11] | Potency [9] | Potency [20] | Potency [19] | Potency [12]

Cc1cc2c(cc1C(F)(F)F)N(C(=O)Nc1ccc(Oc3cccnc3C)nc1)CC2
active: Potency [5] 15.6 µM
inactive: Potency [1] | Potency [2] | Potency [3] | Potency [4] | Potency [6] | Potency [7] | Potency [8] | Potency [10] | Potency [11] | Potency [19]

CCN(CC)CCNC(=O)c1c(C)[nH]c(/C=C2\C(=O)Nc3ccc(F)cc32)c1C
inactive: Potency [11]
active: Potency [1] 7.56 µM | Potency [2] 33.5 µM | Potency [3] 26.6 µM | Potency [15] 8.74 µM | Potency [5] 10.6 µM | Potency [7] 10.6 µM | Potency [8] 10.6 µM | Potency [10] 10.6 µM | Potency [9] 29.8 µM

O=C(c1ccc(F)cc1)C1CCN(CCn2c(=O)[nH]c3ccccc3c2=O)CC1
inactive: Potency [1] | Potency [2] | Potency [3] | Potency [4] | Potency [13] | Potency [14] | outcome [16] | Potency [17] | Potency [15] | outcome [18] | Potency [6] | Potency [7] | Potency [8] | Potency [10] | Potency [11] | Potency [9] | Potency [20] | Potency [19] | Potency [12]

CSc1cnc(C)cn1
inactive: Potency [1] | Potency [2] | Potency [3] | Potency [4] | Potency [6] | Potency [7] | Potency [8] | Potency [9] | Potency [12]

CCCCN(CCCC)C(=O)N(CCCC)CCCC
active: Potency [11] 30.6 µM
inactive: Potency [1] | Potency [2] | Potency [3] | Potency [4] | Potency [5] | Potency [6] | Potency [7] | Potency [8] | Potency [10] | Potency [9]

S=c1[nH]c2ccccc2s1
active: Potency [6] 39.9 µM | Potency [11] 54.5 µM | Potency [20] 6.11 µM
inactive: Potency [1] | Potency [2] | Potency [3] | Potency [13] | Potency [14] | outcome [16] | outcome [18] | Potency [7] | Potency [8] | Potency [10] | Potency [19]

C[n+]1cc2c3c(ccc2c2ccc4cc5c(cc4c21)OCO5)OCO3
inactive: outcome [16] | outcome [18] | activation [11] -21.2% [at 19 µM] | activation [19] -34.9% [at 19 µM] | activation [12] -8.77% [at 19 µM]
active: Potency [1] 1.47 µM | Potency [2] 3.66 µM | Potency [3] 1.83 µM | Potency [13] 2.87 µM | Potency [14] 3.1 µM | Potency [17] 2.28 µM | Potency [15] 0.944 µM | Potency [5] 2.91 µM | Potency [6] 6.74 µM | Potency [7] 2.91 µM | Potency [8] 2.59 µM | Potency [10] 2.91 µM | Potency [20] 7.3 µM

CN(C)[C@@H]1C(=O)C(C(N)=O)=C(O)[C@@]2(O)C(=O)C3=C(O)c4c(O)ccc(Cl)c4[C@@H](O)[C@H]3C[C@@H]12
inactive: Potency [1] | Potency [2] | Potency [3] | Potency [13] | outcome [16] | Potency [17] | Potency [15] | outcome [18] | Potency [5] | Potency [6] | Potency [7] | Potency [8] | Potency [9] | Potency [19] | Potency [12]

CSc1ccc(/C=C2/C(C)=C(CC(=O)O)c3cc(F)ccc32)cc1
inactive: Potency [1] | Potency [2] | Potency [3] | Potency [4] | Potency [7] | Potency [8] | Potency [10] | Potency [11] | Potency [9] | Potency [20] | Potency [19] | Potency [12]
